# Screens deposited in PubChem by several laboratories.
# TIM10 inh – growth inhibitors of TIM10 yeast strain; inhibition, % at 10 µM; S. cerevisiae TIM10 strain growth, BacTiter-Glo luminescence, 24 h; 330,000 compounds, 1.4% hits;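 active means inhibition of 40% or more at the single tested concentration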;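 further: wild-type TIM10 isogenic control strain grown at permissive 25 °C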
# B2AR ag – agonists of human beta-2 adrenergic receptor inducing internalization. P07550. Am2.2-beta2AR cells, FAP receptor internalization, flow cytometry. response, % (no concentration beside the values). 340,000 compounds, 0.43% hits. AID 504454;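 active means response above a set limit, near 3 SD of response in nonfluorescent compounds, cut at about 42% in these data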
# Target sequence (P07550 whole entry, looked up): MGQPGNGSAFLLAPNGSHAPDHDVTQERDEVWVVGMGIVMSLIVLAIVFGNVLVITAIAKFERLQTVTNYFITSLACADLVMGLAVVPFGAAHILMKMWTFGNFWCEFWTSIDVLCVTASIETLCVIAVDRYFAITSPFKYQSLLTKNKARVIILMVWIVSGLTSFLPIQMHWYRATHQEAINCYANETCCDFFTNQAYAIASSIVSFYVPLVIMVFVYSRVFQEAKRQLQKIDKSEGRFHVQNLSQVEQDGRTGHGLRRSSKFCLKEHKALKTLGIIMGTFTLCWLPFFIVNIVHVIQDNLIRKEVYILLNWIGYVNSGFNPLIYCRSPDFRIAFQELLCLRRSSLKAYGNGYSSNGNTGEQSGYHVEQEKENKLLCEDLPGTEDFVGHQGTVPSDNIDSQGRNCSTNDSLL
# tim23-1 inh – growth inhibitors of tim23-1 mutant yeast; S. cerevisiae tim23-1 growth, BacTiter-Glo luminescence, 24 h; inhibition, % at 20 µM; 330,000 compounds, 1.3% hits; AID 463212;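 active means growth inhibition of the mutant yeast at or above 50%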;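 further: temperature-sensitive mutant grown at 25 °C; plate controls were DMSO-treated mutant yeast for no effect and medium wells lacking yeast for full effect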
# tim10-1 inh – growth inhibitors of tim10-1 mutant yeast | S. cerevisiae tim10-1 ts strain growth, BacTiter-Glo, 24 h | inhibition, % at 20 µM | 330,000 compounds, 2.2% hits | AID 463190;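 active means inhibition of at least 40%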;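 further: mutant grown at 25 °C; 0% = DMSO wells with yeast and 100% = wells holding no yeast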
# PfHsp90 yeast 2 – reduces growth (ATP signal) of yeast expressing P. falciparum Hsp90; S. cerevisiae expressing PfHsp90, BacTiter-Glo ATP, 48 h; yeast lacking PDR1 and PDR3 efflux regulators; inhibition, % at 9.4 µM; 310,000 compounds, 0.32% hits;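 active means every replicate shows inhibition above about 80%, whatever the replicate mean, limit read from the data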;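 further: 0% = DMSO neutral controls and 100% = 20 µM radicicol positive controls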
# tim10-1 conf – tim10-1 yeast growth inhibition, confirmed. shares compounds with tim10-1 inh. S. cerevisiae tim10-1 ts strain growth, BacTiter-Glo, 24 h. inhibition, % at 20 µM. 7,400 compounds, 56% hits;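 active means inhibition of yeast growth at or above a set limit in either of two repeat tests at 20 µM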;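 further: tim10-1 mutant grown at permissive 25 °C to find synthetic lethal compounds; 0% = DMSO yeast wells and 100% = medium wells without yeast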
# tim10 confirm – TIM10 yeast growth inhibition, confirmed; inhibition, % at 10 µM; 4,600 compounds, 63% hits; shares compounds with TIM10 inh; S. cerevisiae tim10 strain growth, BacTiter-Glo luminescence, 24 h; AID 463215;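 active means inhibition of yeast growth at or above a set limit in either of two replicates at 10 µM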;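 further: this counterscreen used the strain with wild-type TIM10; 0% = yeast with DMSO and 100% = medium wells lacking yeast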
# tim23-1 confirm – tim23-1 yeast growth inhibition, confirmed. shares compounds with tim23-1 inh. S. cerevisiae tim23-1 growth, BacTiter-Glo luminescence, 24 h. inhibition, % at 20 µM. 4,400 compounds, 83% hits. AID 463218;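 active means inhibition above about 39% in either of two replicate wells at 20 µM, limit read from the data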;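 further: temperature-sensitive tim23-1 mutant grown at 25 °C; 0% = DMSO wells with yeast and 100% = medium wells without yeast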
# Numbers without * were called inactive; nt = no result shown. This is a sample that favours compounds with a hit; in the whole collection about 3.8% have one here.
SMILES,TIM10 inh,B2AR ag,tim23-1 inh,tim10-1 inh,PfHsp90 yeast 2,tim10-1 conf,tim10 confirm,tim23-1 confirm
C=CCNC(=O)/C(C#N)=C/c1cc(Br)ccc1OC,83*,12,88*,78*,-10,84*,91*,71*
CN(C)S(=O)(=O)c1ccc(C(=O)OCC(=O)N2CC3(C)CC2CC(C)(C)C3)cc1 (stereo unspecified),15,-4,16,14,3,nt,nt,nt
O=C(N/N=C/C(Cl)=C\c1ccccc1)c1ccco1,-37,7,33,-98,16,nt,nt,nt
CN1C[C@@H]2[C@@H]3C(=O)N(C)C(=O)[C@@H]3[C@](Cc3ccccc3)(C1=O)N2C(=O)c1ccccc1,nt,2,nt,nt,4,nt,nt,nt
COc1ccccc1NC(=O)c1ccc([N+](=O)[O-])o1,47*,9,79*,66*,nt,56*,46*,72*
O=C(Nc1ccc(Nc2ccccc2)cc1)c1ccc(Cl)c([N+](=O)[O-])c1,23,33,73*,46*,8,28,nt,57*
O=C(COC(=O)CCOc1ccccc1)Nc1ncc(Cl)cc1Cl,4,-4,18,19,15,nt,nt,nt
CCOC(=O)C1CCCN(C(=O)c2sc3nc(-c4ccc(F)cc4)cn3c2C)C1 (stereo unspecified),56*,13,41,53*,3,48*,42*,nt
Cc1ccc(/C(N)=N/OC(=O)c2cccc(F)c2)cc1,76*,5,70*,64*,27,48*,79*,40*
O=C(COC(=O)C12CC3CC(CC(C3)C1)C2)NNC(=O)c1ccccc1,1,1,11,12,10,nt,nt,nt
FC(F)Sc1ccc(NC(=S)NC(c2ccccc2)c2ccccc2)cc1,12,3,1,8,-21,nt,nt,nt
CN(C)c1ccc(-n2cccc2/C=C/[N+](=O)[O-])cc1,92*,27,90*,86*,107*,86*,95*,78*
O=C(COC(=O)c1cncc(Br)c1)NCC12CC3CC(CC(C3)C1)C2,14,-1,33,28,2,nt,nt,nt
CC(C1CC1)N(C(=O)c1ccccc1O)c1ccccc1 (stereo unspecified),18,0,41,40,nt,29,nt,nt
COC1(C)CC2C(CC1OC(=O)c1cc([N+](=O)[O-])cc([N+](=O)[O-])c1)C2(C)C (stereo unspecified),63*,5,65*,60*,-7,61*,62*,68*
COC(=O)[C@]1(Cc2ccccc2)N[C@H](c2ccc(-c3cccc(Cl)c3)cc2)[C@@H]2C(=O)N(C)C(=O)[C@@H]21,23,1,16,12,9,nt,nt,nt
Cc1cccc(NC(=S)NNC(=O)COc2ccc(Cl)cc2Cl)c1,43*,-220,52*,46*,-22,32*,0,42*
COC(=O)c1oc(-c2ccc(Cl)cc2)nc1C,-8,12,-15,-22,-74,nt,nt,nt
C=CCn1c(=O)/c(=C/c2ccsc2)s/c1=C(\C#N)C(=O)NCCN1CCOCC1,nt,5,nt,nt,nt,nt,nt,nt
Cc1cccc(Cn2cc(/C=C/[N+](=O)[O-])c3ccccc32)c1,67*,11,67*,66*,nt,71*,82*,74*
CCN(CC(=O)NCc1cccs1)C(=O)CCC(=O)c1ccc(C)cc1,9,-4,11,11,nt,nt,nt,nt
CCc1ccc(-c2cc(C(=O)N3N=C(C(F)F)CC3(O)C(F)F)c3ccccc3n2)cc1 (stereo unspecified),48*,8,54*,40,111*,nt,26,29
CC(=O)N1CCC(C(=O)Nc2ccc(S(=O)(=O)NCCc3ccccc3)cc2)CC1,4,3,-12,0,3,nt,nt,nt
Cc1ccc2c(c1)C(=O)C(=O)N2CC(=O)Nc1ccccc1NC(=O)c1ccccn1,6,-6,14,4,6,nt,nt,nt
COc1ccc(CN2CCC(C(=O)Nc3ccc(Oc4ccccc4)nc3)CC2)cc1F,6,-2,-6,-9,-10,nt,nt,nt
SMILES,TIM10 inh,B2AR ag,tim23-1 inh,tim10-1 inh,PfHsp90 yeast 2,tim10-1 conf,tim10 confirm,tim23-1 confirm
COc1cccc(Nc2nc(N)nc(-c3oc4ccccc4c3C)n2)c1,15,-9,8,18,14,nt,nt,nt
COc1ccc(N2CC(C(=O)OCC(=O)c3ccc(C)cc3)CC2=O)cc1 (stereo unspecified),11,1,12,28,16,nt,nt,nt
Cc1cc(O)c(C(=O)/C=C/c2ccc(Cl)cc2)c(=O)o1,33,10,53*,47*,4,40*,nt,52*
CCCn1c(=O)c(C(=O)NCc2cccnc2)c(O)c2ccccc21,28,-15,20,28,17,nt,nt,nt
COc1ccc(C(=O)O/N=C(\N)c2ccccc2)c(OC)c1,70*,1,60*,76*,-1,72*,67*,87*
C=CCNC(=O)/C(C#N)=C/c1ccccc1Cl,66*,8,85*,51*,-25,63*,74*,80*
COC(=O)[C@@H](Cc1c[nH]c2ccccc12)NCc1cccc(B(O)O)c1,nt,-5,nt,nt,-40,nt,nt,nt
CC(C)(C)c1ccc(C(=O)Nc2cccc([N+](=O)[O-])c2)cc1,nt,0,nt,nt,-26,nt,nt,nt
O=C1C2C(c3ccccc3)C=CC(c3ccccc3)C2C(=O)N1c1ccncc1 (stereo unspecified),14,12,53*,41*,-25,36*,nt,49*
CCCCC(CC)CN=C(N)NC(N)=NCCCCCCN=C(N)NC(N)=NCC(CC)CCCC (stereo unspecified),94*,-552,88*,96*,110*,95*,96*,84*
COCCN(C(=O)C1=COCCO1)c1c(N)n(Cc2ccccc2)c(=O)[nH]c1=O,5,-4,8,1,-10,nt,nt,nt
CCCCOc1ccc(C(=O)CCN2CCCCC2)cc1,4,-11,50*,47*,5,17,nt,66*
CCCOc1ccccc1/C=C(\C#N)C(=O)Nc1cccnc1,54*,-1,85*,73*,2,48*,46*,71*
COC(=O)C1CCc2c(ccc3c2CCCC3)C1=O (stereo unspecified),nt,2,nt,nt,0,nt,nt,nt
CCN(CC)CCNC(=O)c1ccc(NC(=O)/C=C/c2ccc3ccccc3n2)cc1,7,-1,13,13,-20,nt,nt,nt
O=C(C[n+]1cn(C(F)F)c2ccccc21)c1ccc(Br)cc1,72*,1,55*,64*,-5,65*,65*,27
Cc1ccc(N=Cc2cc(Br)cc(Cl)c2O)cc1,33,16,77*,51*,-61,17,nt,78*
CCOC(OCC)c1cn(Cc2ccc3c(c2)C(=O)c2ccccc2C3=O)nn1,37,nt,61*,44*,nt,16,nt,78*
